Screening data as filed in PubChem BioAssay.
Shown are actives, neighbours in structure and some others; about 3.5% of the full set was active somewhere.
TEAD-YAP block – TEAD-YAP interaction inhibition, primary screen, TEAD-YAP interaction inhibitor project, luminescence, HEK-TIYL cells. TEAD-Gal4/YAP UAS-luciferase luminescence. inhibition, % at 9.12 µM. 640,000 compounds, 1.4% hits. AID 1259422, 2018; in the data active means inhibition above about 32%
FBW7 act – FBW7 E3 ligase activators, primary screen, biochemical, AlphaScreen, human; F-box/WD repeat-containing protein 7 (Homo sapiens), Q969H0; AlphaScreen FBW7–phospho-cyclin E peptide binding, activator screen; normalized activity (activation), % at 26.1 µM; 650,000 compounds, 0.13% hits; in the data active means normalized activity above about 1.9%;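 further: purified mutant Fbw7 with reduced substrate affinity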
MITF inh – MITF inhibitors, primary screen, biochemical, AlphaScreen, human; inhibition, % at 2.6 µM; Microphthalmia-associated transcription factor (Homo sapiens), O75030; AlphaScreen MITF homodimerization, bead proximity signal; 650,000 compounds, 0.91% hits; AID 1259374, 2018; in the data active means inhibition above about 50%
GPR151 ag – activators of human GPR151, primary screen, cell-based, PathHunter beta-arrestin, luminescence | G-protein coupled receptor 151 (Homo sapiens), Q8TDV0 | PathHunter beta-arrestin GPR151 cells | activation, % at 11.2 µM | 650,000 compounds, 1% hits | AID 1508602, 2020; in the data active means activation above about 4.9%
GPR151 confirm – GPR151 activators, triplicate retest, confirmation, cell-based, PathHunter beta-arrestin, luminescence; shares compounds with GPR151 ag; GPR151 PathHunter beta-arrestin cells, 90 min; % of EA-reagent control over plate median; activation, % at 11.2 µM; 6,700 tested, under 10 active;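 active means mean percent activation across replicates above the confirmation screen cutoff of 4.91%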
GPR119 ag – GPR119 activators in beta-arrestin cells, counter-screen for GPR151 activator project, cell-based, PathHunter beta-arrestin, luminescence, triplicate. activation, % at 11.2 µM. shares compounds with GPR151 ag. 6,700 compounds, 0.3% hits. 90 min; 0 = compound-well median, 100 = enzyme-acceptor control;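 active means mean percent activation in the counterscreen above 29.09%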;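 further: counterscreen on off-target GPR119 to flag nonselective hits from the GPR151 activator screen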
Target sequence (Q8TDV5 whole entry, looked up): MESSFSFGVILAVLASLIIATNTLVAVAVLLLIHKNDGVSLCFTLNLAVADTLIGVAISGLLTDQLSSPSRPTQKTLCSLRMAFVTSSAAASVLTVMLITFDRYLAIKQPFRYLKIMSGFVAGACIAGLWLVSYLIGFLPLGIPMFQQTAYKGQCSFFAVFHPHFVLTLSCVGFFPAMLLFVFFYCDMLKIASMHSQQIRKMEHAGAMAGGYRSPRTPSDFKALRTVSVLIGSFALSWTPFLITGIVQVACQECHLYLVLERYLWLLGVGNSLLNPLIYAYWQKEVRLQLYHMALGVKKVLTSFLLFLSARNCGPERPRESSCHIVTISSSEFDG
Each line names hits and unclear results; the compound was inactive in the other large screens (follow-up assays come after a bar, where shown).

CCOC(=O)C(C)Oc1ccc2c(=O)c(-c3ccc(OC(C)C)cc3)coc2c1 (stereo not drawn)	none
COc1ccccc1N1C(=N)SCC1=O	none
O=C(Cn1cnc2ccccc21)NCCCN1CCOCC1	GPR151 ag 5.9 | GPR151 confirm inactive | GPR119 ag inactive
COc1ccc(NC(=O)CN2CCN(c3ccccc3F)CC2)cc1Cl	none
Cc1ccc(-c2cc(C(=O)Nc3nc4ccc(Br)cc4s3)c3ccccc3n2)s1	none
COc1ccc(NC(=O)COc2ccc(C3C(C#N)=C(N)Oc4n[nH]c(C)c43)cc2)cc1 (stereo not drawn)	GPR151 ag 10.0 | GPR151 confirm inactive | GPR119 ag inactive
CCOc1ccc(CCN/C(C)=C/c2nsc(Nc3ccc(OC)cc3)n2)cc1OCC	none
COc1ccc(-c2ccc(NCCc3ccncc3)nc2)cc1	none
O=C(CSc1ccncc1)N1CCCC1c1nc2ccccc2[nH]1 (stereo not drawn)	none
CN(CC(=O)NC1CCCC1)c1nnc(N2CCCC2=O)s1	GPR151 ag 6.1 | GPR151 confirm inactive | GPR119 ag inactive
COc1ccc(C2=NN(c3nc(-c4ccc(C)cc4)c4ccccc4n3)C(c3cccc([N+](=O)[O-])c3)C2)cc1 (stereo not drawn)	none
O=[N+]([O-])c1cc(CNCc2ccccc2)ccc1N1CCCCC1	GPR151 ag 5.6 | GPR151 confirm inactive | GPR119 ag inactive
Cn1c(=O)[nH]c(=O)c2c1nc(SCCc1ccccc1)n2Cc1ccc(Cl)cc1	none
CCOC(=O)C1(Cc2ccccc2)NC(c2cccs2)C2C(=O)N(CC)C(=O)C21 (stereo not drawn)	none
CCOc1ccc(NC(=O)CSc2cn(Cc3cccc(F)c3)c3ccccc23)cc1	GPR151 ag 18 | GPR151 confirm inactive | GPR119 ag inactive
Cc1cc(-c2nc3cc(Cl)ccc3c(=O)o2)ccc1[N+](=O)[O-]	GPR151 ag 6.3 | GPR151 confirm inactive | GPR119 ag inactive
Cc1cc(NC(=O)Cn2cc([N+](=O)[O-])cn2)n(-c2ccccc2)n1	none
COc1ccc(-c2cc(C(F)(F)F)n3nc(C(=O)N4CCN(c5ccccc5Cl)CC4)cc3n2)cc1	GPR151 ag 6.1 | GPR151 confirm inactive | GPR119 ag inactive
Cc1ccc2c(c1)C(=O)CC(c1ccc3c(c1)OCCO3)O2 (stereo not drawn)	none
O=c1cc(-c2ccccc2[N+](=O)[O-])nc(-c2ccco2)o1	GPR151 ag 7.3 | GPR151 confirm inactive | GPR119 ag inactive
COc1ccc(OC)c(NC(=O)COc2ccc(Br)cc2C(C)(C)C)c1	GPR151 ag 5.9 | GPR151 confirm inactive | GPR119 ag inactive
Nc1ccccc1SC1CC(=O)N(Cc2ccccc2)C1=O (stereo not drawn)	GPR151 ag 7.1 | GPR151 confirm inactive | GPR119 ag inactive
COc1ccc(-c2nc3c(c4c2C[C@H](c2ccccc2)OC4)CN(C(=O)NCc2ccco2)CC3)c(C)c1	GPR151 ag 5.9 (no result: TEAD-YAP block) | GPR151 confirm inactive | GPR119 ag inactive
COc1ccc(/C=N/n2c(SC)nnc(C(C)(C)C)c2=O)cc1OC	GPR151 ag 6.2 | GPR151 confirm inactive | GPR119 ag inactive
COC(=O)c1ccccc1NS(=O)(=O)c1ccc2c(c1)NC(=O)CC(=O)N2	none
O=C(Cc1ccccc1)Oc1cccc(N2C(=O)C3CCCCC3C2=O)c1 (stereo not drawn)	none
O=Cc1ccccc1OCc1ccc2c(c1)OCO2	none
COc1ccc(-c2cc(C(=O)Nc3cnn(Cc4ccc(F)cc4)c3)no2)cc1OC	GPR151 ag 9.9 | GPR151 confirm inactive | GPR119 ag inactive
O=C(O)CCCCCN1C(=O)C(=O)/C(=C(\O)c2ccc([N+](=O)[O-])cc2)C1c1ccc(Cl)cc1Cl (stereo not drawn)	none
CCOc1ccc(-n2c(=S)sc3c(=O)n(-c4ccc(F)cc4)c(SCN4C(=O)c5ccccc5C4=O)nc32)cc1	none
Cc1ccc(C)c(CSc2nc3nc(C)c(Cc4c(F)cccc4Cl)c(C)n3n2)c1	GPR151 ag 6.3 | GPR151 confirm inactive | GPR119 ag inactive
O=C(Cc1csc(-n2cccc2)n1)N1CCN(c2ccccn2)CC1	GPR151 ag 5.5 | GPR151 confirm inactive | GPR119 ag inactive
